# Article PMC4336329 (PLoS ONE, 2015)
# Screen size: about 310,000 compounds; about 14,000 (4.5%) showed an effect of 50% or more. The effect is printed as a negative number. The sample holds strong results, similar compounds and a random draw of the others, so the mix is not that of the screen.
# Target: human ether-à-go-go-related gene (hERG) potassium channel (human, UniProt Q12809)
# Experiment: primary screen, population patch clamp on CHO cells stably expressing hERG; higher = less effect of the substance
# 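Further: peak tail current of the secondary pulse compared with the same well before compound.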
# Sequence of human ether-à-go-go-related gene (hERG) potassium channel (Q12809 whole entry, looked up): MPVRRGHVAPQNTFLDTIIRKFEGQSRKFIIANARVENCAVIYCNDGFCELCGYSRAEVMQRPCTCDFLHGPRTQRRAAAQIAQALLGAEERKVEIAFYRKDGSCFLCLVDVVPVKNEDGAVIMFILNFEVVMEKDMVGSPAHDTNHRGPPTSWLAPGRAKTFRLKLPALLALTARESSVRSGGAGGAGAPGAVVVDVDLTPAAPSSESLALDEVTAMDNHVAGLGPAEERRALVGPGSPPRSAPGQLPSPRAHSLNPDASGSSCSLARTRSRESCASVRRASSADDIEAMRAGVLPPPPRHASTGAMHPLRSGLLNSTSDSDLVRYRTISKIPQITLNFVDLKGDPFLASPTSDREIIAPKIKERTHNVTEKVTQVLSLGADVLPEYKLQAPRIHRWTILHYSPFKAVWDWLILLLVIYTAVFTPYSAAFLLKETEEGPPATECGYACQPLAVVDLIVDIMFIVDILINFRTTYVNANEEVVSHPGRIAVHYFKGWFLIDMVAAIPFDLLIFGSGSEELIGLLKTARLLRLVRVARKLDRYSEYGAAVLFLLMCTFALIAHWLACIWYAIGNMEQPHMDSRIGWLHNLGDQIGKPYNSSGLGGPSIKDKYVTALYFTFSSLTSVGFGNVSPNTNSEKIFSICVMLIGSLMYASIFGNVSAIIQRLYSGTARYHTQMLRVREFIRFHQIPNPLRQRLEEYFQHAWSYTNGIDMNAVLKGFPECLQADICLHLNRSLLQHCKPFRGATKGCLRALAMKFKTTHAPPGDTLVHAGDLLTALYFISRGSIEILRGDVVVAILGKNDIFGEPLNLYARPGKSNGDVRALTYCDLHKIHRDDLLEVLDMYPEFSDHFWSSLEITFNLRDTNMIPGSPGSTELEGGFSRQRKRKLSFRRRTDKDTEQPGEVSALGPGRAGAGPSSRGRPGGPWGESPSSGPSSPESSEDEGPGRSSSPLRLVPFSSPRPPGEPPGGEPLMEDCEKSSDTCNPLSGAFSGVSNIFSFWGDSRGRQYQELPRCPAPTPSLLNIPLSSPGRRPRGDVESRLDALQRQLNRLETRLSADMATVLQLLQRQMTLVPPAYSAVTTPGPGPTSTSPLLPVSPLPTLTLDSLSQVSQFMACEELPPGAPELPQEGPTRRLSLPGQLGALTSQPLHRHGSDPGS
row,SMILES,"hERG current change (%, negative = inhibition) at 10uM [%]"
1,CCOC(=O)c1[nH]ncc1CN1CCCC(C(=O)c2cccc(Cl)c2)C1 (stereo not drawn),-22.6
2,Cc1oc(-c2cccs2)nc1CN1CCC(c2ccccc2)CC1,-66.5
3,O=C(c1ccccc1)N1CCC(CC2CC(c3ccc(Cl)cc3)=NO2)(C(=O)NCC2CCCCC2)CC1 (stereo not drawn),-52
4,O=C(NCCCn1ccnc1)C1CCCN(S(=O)(=O)c2cc(Cl)ccc2Cl)C1 (stereo not drawn),-60.3
5,O=C(c1cccc(COc2cccc3ccccc23)c1)N1CCCC1,-4.59
6,O=C(c1ccc(-n2cncn2)c([N+](=O)[O-])c1)N1CCN(S(=O)(=O)c2ccccc2Br)CC1,-70.3
7,CC(=O)Nc1sc2c(c1C(N)=O)CCN(Cc1ccccc1)C2.Cl,-23.3
8,Cc1ccccc1OCCCC(=O)Nc1ccc2c(c1)OCO2,5.46
9,Cc1ccc([N+](=O)[O-])cc1N(CC(=O)N1CCCCC1)S(C)(=O)=O,12.2
10,Cc1ccc(N(C)S(=O)(=O)c2ccc(-c3ccc(=O)[nH]n3)s2)cc1C,13.7
11,CN(Cc1cn(Cc2ccccc2)nc1-c1ccc2c(c1)OCO2)Cc1nccn1C,-32.7
12,Brc1ccccc1-c1nnc(COc2ncnc3ccccc23)o1,-8.52
13,C/C(=N\Nc1cc(N2CCOCC2)nc(C)n1)c1ccc(F)cc1,-12
14,CCCCN(C(=O)c1cccc(S(=O)(=O)N2CCCCC2)c1)C1CCS(=O)(=O)C1 (stereo not drawn),-52.1
15,CCn1c(C(=O)N2CCC(C(=O)NCc3ccc(OC)cc3)CC2)cc2sccc21,-41.9
16,Cc1nnn(C23CC4CC(CC(C4)C2)C3)n1,7.98
17,COc1cccc(-n2c(SCC(N)=O)nnc2-c2ccncc2)c1,16
18,Cc1ccc(NC(=O)/C(=C/c2cccc([N+](=O)[O-])c2)NC(=O)C2CCCCC2)c(C)c1,-18.7
19,CCN(CC(O)COc1ccc(OCC(O)CN(CC)C2CCCCC2)cc1)C1CCCCC1 (stereo not drawn),22.2

row,SMILES,"hERG current change (%, negative = inhibition) at 10uM [%]"
1,COc1ccc(CNC(=S)NCc2ccc(F)cc2)cc1,-23.5
2,CN(C)C1(CNC(=O)c2cccc(S(=O)(=O)Nc3ccc(Br)cc3)c2)CCCCC1,-66.7
3,CC(C)CCn1c(=O)c2c(nc3n2CCCN3Cc2ccccc2)n(C)c1=O,-37.7
4,O=C(CSc1nc(=O)n(CCN2CCOCC2)c2c1CCCC2)Nc1ccc([N+](=O)[O-])cc1,-67.6
5,Cc1ccccc1OS(=O)(=O)c1cn(C)c(=O)n(C)c1=O,11.4
6,Cn1c(CN2CCCC2)nc2cc(NC(=O)C3CCCCC3)ccc21,-4.77
7,COCCn1nnnc1CN1CCC(C)CC1,-2.19
8,CCn1cc(C(=O)N[C@@H](CCSC)C(=O)NCCO)c(=O)c2cc3c(cc21)OCO3,20.6
9,CC12CCC(C(=O)Nc3ccccc3Cl)([C@H](Br)C1=O)C2(C)C (stereo partly drawn),15.9
10,CCn1c(C2CCN(S(=O)(=O)c3ccc(OC)cc3)CC2)n[nH]c1=S,-18
11,CC(=O)Nc1ccc(C(=O)NN2C(=O)c3ccccc3C2=O)cc1,7.29
12,CCOC(=O)C1CCN(C(=O)Cc2ccc(C)cc2)CC1,-1.62
13,O=C1CC(N2CCN(S(=O)(=O)c3ccccc3)CC2)C(=O)N1c1ccccc1 (stereo not drawn),1.87
14,CCN1CC(CN(C)Cc2nc(-c3ccc(Cl)cc3)no2)CC1=O (stereo not drawn),-59.1
15,COc1ccccc1-n1cnnc1SCC(=O)c1cc(C)n(Cc2cccs2)c1C,-27.8
16,C/C(=N\NC(=O)c1cc(-c2cccnc2)nc2ccccc12)c1ccccc1O,0.355
17,O=C(Nc1cccc(F)c1)C1CCN(C(=O)c2ccco2)CC1,-26.4
18,COc1ccc(NC(=O)N2c3ccc(OC)cc3C(C)=CC2(C)C)cc1,20.1
19,CCN(CC(=O)Nc1ccc2c(c1)OCCO2)CC(=O)Nc1ccc2c(c1)OCO2,28

row,SMILES,"hERG current change (%, negative = inhibition) at 10uM [%]"
1,Cn1ccs/c1=N\S(=O)(=O)c1ccc(C(C)(C)C)cc1,-11.5
2,CN1CCN(C(=O)c2ccc(OCCOc3ccccc3)cc2)CC1,-9.69
3,O=C(OCCN=C1NS(=O)(=O)c2ccccc21)C1CC(=O)N(c2ccc(Cl)cc2)C1 (stereo not drawn),-7.04
4,Cc1ccc(C(=O)N/C(=C\c2cn(C)c3ccccc23)C(=O)NCCCn2ccnc2)cc1,-7.74
5,COc1ccc(CN(C(=O)c2cnccn2)C(C(=O)NC(C)(C)C)c2cc(OC)c(OC)c(OC)c2)cc1 (stereo not drawn),1.58
6,CN(CC(=O)N1CCN(c2ccc(F)cc2)CC1)S(=O)(=O)c1ccc2c(c1)c(=O)n(C)c(=O)n2C,-0.425
7,O=c1c2c3c(sc2n2cnnc2n1CCc1ccccc1)CCCC3,-20.5
8,Cc1c(C(O)CN2CCN(Cc3ccc4c(c3)OCO4)CC2)c2ccccc2n1C (stereo not drawn),-75.6
9,COc1ccccc1CCN1CCCC(CN(C)C(=O)c2ccc3nc[nH]c3c2)C1 (stereo not drawn),12.1
10,COc1ccc(Nc2nnc(Cc3ccccc3)c(=O)[nH]2)c(OC)c1,3.85
11,NC(=O)C1CCN(c2nc(-c3ccccc3)nc3ccccc23)CC1,-56
12,COc1ccc(/C=N/n2c(-c3n[nH]c4c3CCC4)n[nH]c2=S)c(OC)c1OC,20.7
13,CCOc1ccc(CCNC(=O)c2ccc(CS(=O)Cc3ccc(Cl)cc3)o2)cc1 (stereo not drawn),-14.1
14,S=C(NCCN1CCCCC1)Nc1ccccc1,0.941
15,Cn1c(N)c(C(=O)COC(=O)C2CCCCC2)c(=O)n(C)c1=O,-11.2
16,Cn1ncc([N+](=O)[O-])c1C(=O)Nc1ccn(Cc2ccccc2F)n1,-9.33
17,O=C(OCc1ccc(Br)cc1)c1ccncc1,5.25
18,Cc1ccc(NC(=O)c2cccc(S(=O)(=O)N(C)C3CCCCC3)c2)nc1,-34.7
19,CC(C)C(=O)N1CCN(c2ccc(NC(=O)c3cccs3)cc2Cl)CC1,-14.7
